Source: PubChem (several laboratories)
Hits are enriched below; roughly 3.1% of the tested compounds scored in any of these assays.
ERb coact inh: inhibitors of ERβ-SRC1 coactivator interaction, primary screen, biochemical, TR-FRET, ERβ LBD, SRC-1 peptide; TR-FRET ER-beta LBD / SRC1-Cy5 peptide binding; receptor agonist-loaded with 1 µM estradiol; inhibition, % at 25.6 µM; AID 633, 2007; 86,000 compounds, 1.3% hits;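 active means compounds whose percent inhibition of the receptor-coactivator binding signal exceeds about 50% in the single-dose screen, limit read from the data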
Mac1 fbg enh: enhancers of CD11b/CD18 adhesion to fibrinogen, primary screen, K562 cells, luminescence. Integrin beta-2 (Homo sapiens) + Integrin alpha-M (Homo sapiens), P05107+P11215. ATPlite luminescence. activation, % at 10 µM. 93,000 compounds, 0.07% hits;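 active means 10 µM primary screen giving 50% or more activity, confirmed by 40% or more on retest at that dose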
Target sequence (P05107 whole entry, looked up, other chains not shown): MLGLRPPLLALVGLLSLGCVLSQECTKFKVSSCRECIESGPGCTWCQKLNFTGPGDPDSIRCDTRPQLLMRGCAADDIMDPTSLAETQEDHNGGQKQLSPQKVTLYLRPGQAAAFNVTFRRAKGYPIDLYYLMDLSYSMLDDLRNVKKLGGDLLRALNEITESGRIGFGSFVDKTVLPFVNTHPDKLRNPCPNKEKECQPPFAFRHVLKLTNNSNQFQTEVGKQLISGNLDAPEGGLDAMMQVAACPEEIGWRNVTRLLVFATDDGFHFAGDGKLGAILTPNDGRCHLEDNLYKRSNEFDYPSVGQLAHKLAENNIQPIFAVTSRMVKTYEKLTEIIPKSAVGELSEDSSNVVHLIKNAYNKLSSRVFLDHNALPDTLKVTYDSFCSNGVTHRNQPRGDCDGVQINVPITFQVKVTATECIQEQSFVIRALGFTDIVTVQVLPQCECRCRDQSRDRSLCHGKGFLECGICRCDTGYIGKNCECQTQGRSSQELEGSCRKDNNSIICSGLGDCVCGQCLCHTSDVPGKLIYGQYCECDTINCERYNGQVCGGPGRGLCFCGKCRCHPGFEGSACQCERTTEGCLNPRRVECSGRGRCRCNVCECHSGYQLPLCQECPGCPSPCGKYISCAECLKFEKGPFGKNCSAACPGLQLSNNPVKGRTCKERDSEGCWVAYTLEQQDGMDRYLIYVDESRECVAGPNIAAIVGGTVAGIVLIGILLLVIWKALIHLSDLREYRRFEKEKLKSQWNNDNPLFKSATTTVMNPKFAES
ERa coact inh: ERα–SRC-1 coactivator interaction inhibitors, primary screen, biochemical, TR-FRET, ERα LBD, estradiol-bound. TR-FRET ER-alpha LBD / SRC-1 peptide. Estrogen receptor (Homo sapiens), P03372. inhibition, % at 25.6 µM. 86,000 compounds, 1.7% hits; in the data active means inhibition above about 50%
ERa coact pot: enhancers of ERα–SRC-1 coactivator binding, primary screen, biochemical, TR-FRET, ERα LBD, low estradiol | Estrogen receptor (Homo sapiens), P03372 | TR-FRET ERalpha-LBD/SRC-Cy5 coactivator binding, 2 h; 100 = basal binding, no effect | coactivator binding (% of control), % at 25.6 µM | 86,000 compounds, 1.3% hits | AID 639, 2007; in the data active means activity above about 200%;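 further: binding measured in presence of low estradiol as agonist stimulus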
Mac1 fbg inh: inhibitors of CD11b/CD18 adhesion to fibrinogen, primary screen, K562 cells, luminescence | ATPlite luminescence; Mn2+ added to activate the integrin | 93,000 compounds, 0.54% hits | inhibition, % at 10 µM | Integrin beta-2 (Homo sapiens) + Integrin alpha-M (Homo sapiens), P05107+P11215 | AID 1497, 2009;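 active means primary inhibition of 50% or more at 10 µM, then 40% or more on retest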
Hits are given with their value; 0 = inactive; - = no result shown; [ ] = another dose, or the depositor's remark.

SMILES	ERb coact inh	Mac1 fbg enh	ERa coact inh	ERa coact pot	Mac1 fbg inh
CCn1c(CNC(=O)c2cccc(C)c2)nc2ccccc21	0	0	0	0	0
Cc1nc2cccc(C(=O)NCc3ccccc3)c2o1	0	0	64	0	0
Cc1ccccc1NC(=O)c1cnc2ccccn2c1=O	-	0	-	-	0
COc1cc(-c2c(C#N)c(N)nc3c2c(C)nn3-c2ccc(C)c(C)c2)cc(OC)c1OC	54[fluorescence artefact?]	0	0	459[fluorescence artefact?]	0
COc1ccc(-c2noc(CCC(=O)NCCCN3CCC(Cc4ccccc4)CC3)n2)cc1	0	0	0	0	61
CC(=O)c1c(COC(=O)c2ccco2)nc2ccccc2[n+]1[O-]	61	0	64	0	0
CC(=O)Oc1ccc(N2C(=O)CCC2=O)cc1	0	0	0	0	0
CCCn1nc([N+](=O)[O-])c(C(C#N)c2nc3ccccc3o2)c(Cl)c1=O (centres undefined)	-	0	-	-	99
CCSc1nc(-c2ccc(OC)cc2)ccc1C#N	0	0	0	0	0
COc1ccc(N2C(=O)CCC2=O)cc1	0	0	52[fluorescence artefact?]	0	0
Cc1cc2cc(CNC(=O)c3ccc(S(=O)(=O)N4CCCCC4)cc3)ccc2n1C	0	0	0	404.3[fluorescence artefact?]	0
Cc1occc1C(=O)NCc1cccc(CNC(=O)c2ccoc2C)c1	0	0	65	0	0
CC1CCCCC12NC(=O)N(CC(=O)c1ccc[nH]1)C2=O (centres undefined)	0	0	0	0	0
Cc1ccc(S(=O)(=O)NCCSc2nnnn2C)cc1	75[fluorescence artefact?]	-	0	0	-
C=CCn1c(NC(=O)c2ccccc2Cl)c(C#N)c2nc3ccccc3nc21	0	0	0	0	97
O=C(CN1C(=O)COc2ccc(S(=O)(=O)N3CCCC3)cc21)NC1CCCCCCC1	-	0	-	-	0
O=c1c2cc(N3CCOCC3)ccc2[nH]c(=S)n1CCN1CCCC1	0	0	0	0	0
N#Cc1ccc(NC(=O)c2sc3cc(C(F)(F)F)cnc3c2-c2cccs2)cc1	0	0	0	330[fluorescence artefact?]	0
O=C(c1sc2ccccc2c1Cl)N(Cc1cccs1)C1CCS(=O)(=O)C1 (centres undefined)	0	0	57.5[fluorescence artefact?]	0	0
Cn1nc(CC(=O)NC2CCCCCCCCCCC2)c2ccccc2c1=O	55[fluorescence artefact?]	-	91[fluorescence artefact?]	0	-
O=C(Cn1cc(C(=O)c2ccco2)c2ccccc21)NC1CCCC1	0	0	0	554[fluorescence artefact?]	0
O=S(=O)(c1ccc(N2CCN(S(=O)(=O)c3ccc4c(c3)OCCO4)CC2)nc1)N1CCCC1	0	-	0	275[fluorescence artefact?]	-
COc1ccc2nc(SCC(=O)Nc3ccc(S(=O)(=O)N4CCCC4)cc3)c(C#N)cc2c1	0	0	0	509[fluorescence artefact?]	0
O=C(NNC(=O)c1cccnc1)Nc1cccc(Cl)c1Cl	-	0	-	-	0
Cc1c(C(=O)OCc2ccccc2)[nH]c2c1C(=O)CC(c1ccco1)C2 (centres undefined)	56	0	55	0	0
SMILES	ERb coact inh	Mac1 fbg enh	ERa coact inh	ERa coact pot	Mac1 fbg inh
N#Cc1c(Cl)nc(SCc2ccccc2)nc1-c1ccccc1	-	0	-	-	74.4
CCn1c(C)c(C(C)=O)c(N2CCCC2)nc1=S	0	0	0	0	0
COc1ccc(S(=O)(=O)Nc2ccc(O)c(Sc3ncn[nH]3)c2)cc1	0	-	0	0	-
O=C(CN1N=C(c2ccc(Cl)cc2)CCC1=O)NCc1cccnc1	-	0	-	-	0
O=C(Nc1cccc(F)c1)c1ccc2c(c1)OCO2	0	0	0	0	0
Cc1cc(NC(=O)Cn2c(C)nc3ccccc3c2=O)ccc1Br	0	0	0	265	0
CCN(C(=O)c1ccc(C(C)(C)C)cc1)c1nnc(Cn2nnc3ccccc32)s1	0	0	0	0	99
C/C(=C\C(=O)c1ccc(Br)cc1)NCc1ccccc1	0	0	0	0	0
CCN(CC)c1ccc(-c2c(C#N)c(N)nc(OC)c2C#N)cc1	0	0	0	213[fluorescence artefact?]	0
CCN(CC)S(=O)(=O)c1ccc(C(=O)NCc2ccc3c(c2)cc(C)n3C)cc1	0	0	0	0	0
Cc1cccc(NC(=O)Cn2nnc(-c3ccc(CN4CCCC4)cc3)n2)c1C	0	0	0	204[fluorescence artefact?]	0
Cc1ccsc1C=Nc1ccc(O)cc1	76[fluorescence artefact?]	0	0	0	0
c1cc(CNc2ccc(N3CCOCC3)cc2)ccn1	0	0	0	0	0
CCOc1ccc2ccccc2c1/C=N/NC(=O)CNC(=O)C(c1ccccc1)c1ccccc1	-	0	-	-	0
COc1ccc(S(=O)(=O)O/N=C2\CCSc3ccc(C)cc32)cc1	-	0	-	-	0
Cc1[nH]n(-c2ccccc2)c(=O)c1/C=N/c1ccccn1	0	-	0	0	-
O=C(NCc1ccccc1)c1ccc(=O)[nH]n1	0	0	0	0	0
O=S(=O)(CCc1nc2ccccc2o1)c1ccc2ccccc2c1	0	0	0	0	0
Clc1ccccc1-c1nc2ccccc2c2nc3ccccc3n12	-	0	-	-	0
O=C(Nc1nc(-c2ccco2)c(-c2ccco2)s1)C1CC(=O)N(c2ccc3c(c2)OCCO3)C1 (centres undefined)	71[fluorescence artefact?]	0	0	0	0
COc1cc(C2NC(=O)NC(C)=C2C(=O)OC(C)C)ccc1OC(=O)c1ccco1 (centres undefined)	0	-	0	0	-
O=C(CSc1nnnn1C1CC2CCC1C2)Nc1ccnc2ccccc12 (centres undefined)	0	0	0	0	100
CCOc1ccc(NS(=O)(=O)c2ccc3[nH]cc(C(=O)NCC4CCCO4)c(=O)c3c2)cc1 (centres undefined)	0	-	0	0	-
COc1ccc(C(=O)Nc2ccccc2-c2nnn(CC(=O)NCc3ccco3)n2)cc1	0	0	0	209.9	0
CCn1c2ccccc2c2cc(C3N=C(N)Nc4nc5ccccc5n43)ccc21 (centres undefined)	0	0	0	277[fluorescence artefact?]	0
CCn1nc([N+](=O)[O-])c(C(C#N)c2nc3cc(C(F)(F)F)ccc3s2)c(Cl)c1=O (centres undefined)	-	0	-	-	94
Clc1nc(-c2n[nH]nc2Cl)n[nH]1	-	0	-	-	0
